Data from PubChem BioAssay AID1159580 (chemical genetic matrix, 2015).
The campaign covered roughly 5,500 compounds. About 2,000 (36%) were called active. Roughly 18% stayed inconclusive and do not appear here. No stated cut-off is given here; in the data, active means normalized growth mostly below about 0.91 (no sharp cut-off); inconclusive means no clear call, values can overlap the other calls; inactive means mostly above about 0.92. Some of the results follow.

Assay: chemical genetic growth profiling, strain panel (AID 1159580);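 further: tested at 20 µM; growth read once vehicle control cultures reached saturation at 30 °C; 1 = growth at the plate median or of vehicle wells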
Details: growth OD

Measured: normalized growth

C[C@@H]1CC2C3C[C@H](F)C4=CC(=O)C=C[C@]4(C)[C@@]3(F)[C@@H](O)C[C@]2(C)[C@@]1(O)C(=O)COC(=O)C(C)(C)C (some centres not stated)
inactive: S. cerevisiae deletion strains, locus YJR075W, strain HOC1, stronger effect = lower value 0.997 | S. cerevisiae deletion strains, locus YKL009W, strain mrt4, stronger effect = lower value 0.982 | S. cerevisiae deletion strains, locus YKL068W, stronger effect = lower value 1.01 | S. cerevisiae deletion strains, locus YKL085W, strain MDH1 (second series), stronger effect = lower value 1 | S. cerevisiae deletion strains, locus YKL085W, strain MDH1, stronger effect = lower value 1 | S. cerevisiae deletion strains, locus YKL160W, strain elf1, stronger effect = lower value 0.978 | S. cerevisiae deletion strains, locus YKL190W, strain CNB1, stronger effect = lower value 0.997 | S. cerevisiae deletion strains, locus YKR001C, strain vps1, stronger effect = lower value 0.988 | S. cerevisiae deletion strains, locus YKR026C, strain gcn3, stronger effect = lower value 0.997 | S. cerevisiae deletion strains, locus YKR091W, strain srl3, stronger effect = lower value 0.996 | S. cerevisiae deletion strains, locus YLL001W, strain dnm1, stronger effect = lower value 0.987 | S. cerevisiae deletion strains, locus YLL026W, stronger effect = lower value 0.984 | S. cerevisiae deletion strains, locus YLL041C, strain sdh2, stronger effect = lower value 1.01 | S. cerevisiae deletion strains, locus YLR027C, strain aat2, stronger effect = lower value 0.987 | S. cerevisiae deletion strains, locus YLR039C, strain RIC1, stronger effect = lower value 1.02 | S. cerevisiae deletion strains, locus YLR058C, strain SHM2, stronger effect = lower value 1.01 | S. cerevisiae deletion strains, locus YLR102C, strain apc9, stronger effect = lower value 1.01 | S. cerevisiae deletion strains, locus YLR113W, strain HOG1, stronger effect = lower value 0.969 | S. cerevisiae deletion strains, locus YLR221C, strain rsa3, stronger effect = lower value 0.99 | S. cerevisiae deletion strains, locus YLR258W, strain gsy2, stronger effect = lower value 0.995 | S. cerevisiae deletion strains, locus YLR262C, strain YPT6 (second series), stronger effect = lower value 0.98 | S. cerevisiae deletion strains, locus YLR262C, strain YPT6, stronger effect = lower value 0.977 | S. cerevisiae deletion strains, locus YLR268W, strain sec22, stronger effect = lower value 0.984 | S. cerevisiae deletion strains, locus YLR320W, strain mms22, stronger effect = lower value 0.975 | S. cerevisiae deletion strains, locus YLR330W, strain CHS5, stronger effect = lower value 1.01 | S. cerevisiae deletion strains, locus YLR342W, strain FKS1 (second series), stronger effect = lower value 1.03 | S. cerevisiae deletion strains, locus YLR342W, strain FKS1, stronger effect = lower value 0.978 | S. cerevisiae deletion strains, locus YLR357W, strain rsc2, stronger effect = lower value 0.979 | S. cerevisiae deletion strains, locus YLR370C, strain arc18, stronger effect = lower value 0.987 | S. cerevisiae deletion strains, locus YLR371W, strain rom2, stronger effect = lower value 1.01 | S. cerevisiae deletion strains, locus YLR384C, strain iki3, stronger effect = lower value 0.987 | S. cerevisiae deletion strains, locus YLR418C, strain cdc73, stronger effect = lower value 1.03 | S. cerevisiae deletion strains, locus YML016C, strain PPZ1, stronger effect = lower value 1 | S. cerevisiae deletion strains, locus YML032C, strain rad52, stronger effect = lower value 1 | S. cerevisiae deletion strains, locus YML120C, strain ndi1, stronger effect = lower value 0.999 | S. cerevisiae deletion strains, locus YML124C, strain tub3, stronger effect = lower value 1 | S. cerevisiae deletion strains, locus YMR058W, strain fet3, stronger effect = lower value 1.01 | S. cerevisiae deletion strains, locus YMR078C, strain ctf18, stronger effect = lower value 1.01 | S. cerevisiae deletion strains, locus YMR125W, strain sto1, stronger effect = lower value 1.01 | S. cerevisiae deletion strains, locus YMR129W, stronger effect = lower value 0.988 | S. cerevisiae deletion strains, locus YMR205C, strain PFK2, stronger effect = lower value 0.977 | S. cerevisiae deletion strains, locus YMR223W, strain ubp8, stronger effect = lower value 1.04 | S. cerevisiae deletion strains, locus YMR231W, strain pep5, stronger effect = lower value 0.998 | S. cerevisiae deletion strains, locus YMR263W, strain SAP30, stronger effect = lower value 1.01 | S. cerevisiae deletion strains, locus YMR307W, strain GAS1, stronger effect = lower value 0.95 | S. cerevisiae deletion strains, locus YNL067W, strain RPL9B, stronger effect = lower value 0.998 | S. cerevisiae deletion strains, locus YNL071W, strain lat1, stronger effect = lower value 1 | S. cerevisiae deletion strains, locus YNL183C, strain NPR1, stronger effect = lower value 0.962 | S. cerevisiae deletion strains, locus YNL209W, strain ssb2, stronger effect = lower value 0.996 | S. cerevisiae deletion strains, locus YNL233W, strain BNI4, stronger effect = lower value 1.01 | S. cerevisiae deletion strains, locus YNL248C, strain rpa49, stronger effect = lower value 1.01 | S. cerevisiae deletion strains, locus YNL250W, strain rad50, stronger effect = lower value 1.02 | S. cerevisiae deletion strains, locus YNL271C, strain bni1, stronger effect = lower value 1.01 | S. cerevisiae deletion strains, locus YNL298W, strain CLA4, stronger effect = lower value 0.998 | S. cerevisiae deletion strains, locus YNL307C, strain MCK1, stronger effect = lower value 1.02 | S. cerevisiae deletion strains, locus YNL322C, strain KRE1 (second series), stronger effect = lower value 1 | S. cerevisiae deletion strains, locus YNR049C, strain mso1, stronger effect = lower value 0.998 | S. cerevisiae deletion strains, locus YNR052C, strain pop2, stronger effect = lower value 0.998 | S. cerevisiae deletion strains, locus YOL012C, strain htz1 1.17 | S. cerevisiae deletion strains, locus YOL147C, strain pex11, stronger effect = lower value 1.01 | S. cerevisiae deletion strains, locus YOR001W, strain rrp6, stronger effect = lower value 0.98 | S. cerevisiae deletion strains, locus YOR061W, strain CKA2, stronger effect = lower value 1 | S. cerevisiae deletion strains, locus YOR069W, strain VPS5, stronger effect = lower value 1.01 | S. cerevisiae deletion strains, locus YOR070C, strain gyp1, stronger effect = lower value 0.999 | S. cerevisiae deletion strains, locus YOR080W, strain dia2, stronger effect = lower value 0.979 | S. cerevisiae deletion strains, locus YOR083W, strain WHI5, stronger effect = lower value 0.982 | S. cerevisiae deletion strains, locus YOR106W, strain vam3, stronger effect = lower value 0.987 | S. cerevisiae deletion strains, locus YOR136W, strain idh2, stronger effect = lower value 1.01 | S. cerevisiae deletion strains, locus YOR144C, strain elg1, stronger effect = lower value 1 | S. cerevisiae deletion strains, locus YOR184W, strain ser1, stronger effect = lower value 1.04 | S. cerevisiae deletion strains, locus YOR231W, strain MKK1, stronger effect = lower value 0.976 | S. cerevisiae deletion strains, locus YOR265W, strain rbl2, stronger effect = lower value 0.99 | S. cerevisiae deletion strains, locus YOR270C, strain vph1, stronger effect = lower value 1.01 | S. cerevisiae deletion strains, locus YOR290C, strain snf2, stronger effect = lower value 0.997 | S. cerevisiae deletion strains, locus YOR316C, strain cot1, stronger effect = lower value 1.01 | S. cerevisiae deletion strains, locus YPL051W, strain arl3, stronger effect = lower value 0.978 | S. cerevisiae deletion strains, locus YPL055C, strain LGE1, stronger effect = lower value 0.999 | S. cerevisiae deletion strains, locus YPL078C, strain atp4, stronger effect = lower value 0.974 | S. cerevisiae deletion strains, locus YPL106C, strain sse1, stronger effect = lower value 0.946 | S. cerevisiae deletion strains, locus YPL240C, strain hsp82, stronger effect = lower value 1 | S. cerevisiae deletion strains, locus YPL256C, strain CLN2, stronger effect = lower value 0.992 | S. cerevisiae deletion strains, locus YPR119W, strain clb2, stronger effect = lower value 1.01 | S. cerevisiae deletion strains, locus YPR141C, strain kar3, stronger effect = lower value 1 | S. cerevisiae deletion strains, locus YPR163C, strain tif3, stronger effect = lower value 1 | S. cerevisiae deletion strains, locus YPR167C, strain met16, stronger effect = lower value 1.01 | S. cerevisiae deletion strains, strain wtn01, stronger effect = lower value 1 | S. cerevisiae strains, strain wild type, stronger effect = lower value 0.995
